According to PubChem BioAssay (Tox21):
Results filed as inconclusive are left out. Where a call stands in place of a potency, no number is given. Activity calls are given as the source filed them. Unless noted, the call rests on the fitted dose curve; in most records, active means well fitted cell-killing curve with a large enough effect in the repeat runs (not every such curve was filed as active); inconclusive means weak or mixed curves, or effect the other way; inactive means no such curve, though single readings can be large or run the other way.

target: Bile acid receptor (Homo sapiens) (UniProt Q96RI1); assay: qHTS assay to identify small molecule agonists of the farnesoid-X-receptor (FXR) signaling pathway (AID 743220; active means well fitted activation curve with a large enough effect in the signal ratio in the repeat runs, not every such curve was filed as active; the % refers to the signal ratio); settings: HEK293T FXR-UAS-bla, beta-lactamase FRET ratio, 16 h; series mostly up to 62.6 µM
Procedure, shortened: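 Beta-lactamase reporter under UAS control in GeneBLAzer FXR HEK 293T cells (5000/well) measured with LiveBLAzer FRET substrate after 2 h at room temperature. Compound exposure lasted 16 h at 37C.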

Bile acid receptor (Homo sapiens), sequence (Q96RI1 whole entry, looked up): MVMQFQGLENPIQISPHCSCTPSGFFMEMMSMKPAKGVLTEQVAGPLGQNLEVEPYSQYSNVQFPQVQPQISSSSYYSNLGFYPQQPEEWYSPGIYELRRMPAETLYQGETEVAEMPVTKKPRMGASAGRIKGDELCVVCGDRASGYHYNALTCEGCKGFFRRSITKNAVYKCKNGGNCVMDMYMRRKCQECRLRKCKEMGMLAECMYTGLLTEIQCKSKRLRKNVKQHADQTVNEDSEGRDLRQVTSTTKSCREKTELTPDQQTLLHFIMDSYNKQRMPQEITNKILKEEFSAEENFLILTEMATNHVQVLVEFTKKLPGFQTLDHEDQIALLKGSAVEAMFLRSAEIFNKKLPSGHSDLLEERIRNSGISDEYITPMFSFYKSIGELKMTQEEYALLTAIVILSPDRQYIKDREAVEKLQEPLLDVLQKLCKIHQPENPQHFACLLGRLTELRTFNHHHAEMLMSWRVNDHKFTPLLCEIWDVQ

**Q.** With `CC(C)(C)c1ccc(CCOc2ncnc3ccccc23)cc1` as the compound, how does the outcome read?
**A.** inactive

**Q.** Which outcome does the source give for `CCN(C(C)=O)c1cccc(-c2ccnc3c(C#N)cnn23)c1` here?
**A.** inactive

**Q.** For `CN1C[C@H](C(=O)N[C@]2(C)O[C@@]3(O)[C@@H]4CCCN4C(=O)[C@H](Cc4ccccc4)N3C2=O)C=C2c3cccc4[nH]cc(c34)C[C@H]21`, which outcome is on record?
**A.** inactive

**Q.** With `CCNC(=O)NC(=O)/C(C#N)=N/OC` as the compound, how does the outcome read?
**A.** inactive

**Q.** Which outcome does the source give for `CC(Oc1cc(Cl)c(Cl)cc1Cl)C(=O)O` (stereo unspecified) here?
**A.** inactive

test system: not listed separately; assay: qHTS assay to identify small molecule antagonists of the farnesoid-X-receptor (FXR) signaling pathway - cell viability counter screen (AID 743221); settings: FXR-bla HEK293T viability, CellTiter-Glo luminescence, 16 h; series mostly up to 62.6 µM; further: nearly all actives have a fitted effect of over 50% in size
Procedure, shortened: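 GeneBLAzer FXR-UAS-bla HEK 293T cells, compound plus chenodeoxycholic acid (50 uM final), 16 h at 37 C. CellTiter-Glo added to the same wells after the beta-lactamase read; luminescence read after 30 min at room temperature as viability.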

**Q.** With `CCCC(C)(COC(N)=O)COC(=O)NC(C)C` (stereo unspecified) as the compound, how does the Potency read?
**A.** inactive

**Q.** With `ClCc1ccccc1Cl` as the compound, how does the Potency read?
**A.** inactive

**Q.** For `CCCCC1C(=O)NC(=O)N(C2CCCCC2)C1=O` (stereo unspecified), which Potency is on record?
**A.** inactive

**Q.** For `CCC1(C2=NCCN2)Cc2ccccc2O1` (stereo unspecified), which Potency is on record?
**A.** inactive

**Q.** For `CC(C)(C)c1ccc(CCOc2ncnc3ccccc23)cc1`, which Potency is on record?
**A.** inactive

**Q.** Which Potency does the source give for `NNCCO` here?
**A.** inactive

**Q.** For `CC[N+]1(C)CCCC(OC(=O)C(O)(c2ccccc2)c2ccccc2)C1` (stereo unspecified), which Potency is on record?
**A.** inactive

**Q.** Which Potency does the source give for `CC1(C)[C@H](C(=O)O[C@H](C#N)c2cccc(Oc3ccccc3)c2)[C@@H]1C=C(Br)Br` here?
**A.** inactive

**Q.** For `Oc1cccc(Cl)c1`, which Potency is on record?
**A.** inactive

**Q.** Which Potency does the source give for `Cc1cccc(C)c1NC1=NCCCS1` here?
**A.** inactive

**Q.** Which Potency does the source give for `CN1C[C@H](C(=O)N[C@]2(C)O[C@@]3(O)[C@@H]4CCCN4C(=O)[C@H](Cc4ccccc4)N3C2=O)C=C2c3cccc4[nH]cc(c34)C[C@H]21` here?
**A.** inactive

**Q.** Which Potency does the source give for `c1ccc2c(c1)-c1cccc3cccc-2c13` here?
**A.** inactive

**Q.** For `CCCCC(CC)CO[N+](=O)[O-]` (stereo unspecified), which Potency is on record?
**A.** inactive

**Q.** For `CCNC(=O)NC(=O)/C(C#N)=N/OC`, which Potency is on record?
**A.** inactive

**Q.** With `N#CC(C#N)=Cc1ccc(O)c(O)c1` as the compound, how does the Potency read?
**A.** inactive

**Q.** For `O=C(Cl)OCCOCCOC(=O)Cl`, which Potency is on record?
**A.** inactive

**Q.** Which Potency does the source give for `CC(CC(C(N)=O)(c1ccccc1)c1ccccc1)N(C)C` (stereo unspecified) here?
**A.** inactive

**Q.** Which Potency does the source give for `C1CS1` here?
**A.** inactive

**Q.** For `CN1CC[C@]23c4c5ccc(O)c4O[C@H]2[C@@H](O)C=C[C@H]3[C@H]1C5`, which Potency is on record?
**A.** inactive

**Q.** Which Potency does the source give for `O=C([O-])c1ccccn1.O=C([O-])c1ccccn1.O=C([O-])c1ccccn1.[Cr+3]` here?
**A.** inactive

**Q.** With `C=CC(C)(CCC=C(C)C)OC(=O)c1ccccc1N` (stereo unspecified) as the compound, how does the Potency read?
**A.** inactive

**Q.** With `CCCN(CCOc1c(Cl)cc(Cl)cc1Cl)C(=O)n1ccnc1` as the compound, how does the Potency read?
**A.** inactive

**Q.** With `CC(Oc1cc(Cl)c(Cl)cc1Cl)C(=O)O` (stereo unspecified) as the compound, how does the Potency read?
**A.** inactive

**Q.** With `Cc1ncc(C[n+]2csc(CCO)c2C)c(N)n1` as the compound, how does the Potency read?
**A.** inactive

**Q.** For `CCOP(=S)(S)OCC`, which Potency is on record?
**A.** inactive

**Q.** For `Cc1cnc(C2=NC(C)(C(C)C)C(=O)N2)c(C(=O)O)c1` (stereo unspecified), which Potency is on record?
**A.** inactive

**Q.** For `C=CC(=O)NC(C)(C)CC(C)=O`, which Potency is on record?
**A.** inactive

**Q.** Which Potency does the source give for `CC(C)(C)NCC(O)c1cc(Cl)c(N)c(C(F)(F)F)c1` (stereo unspecified) here?
**A.** inactive

**Q.** With `COc1cc(CC#N)cc(OC)c1OC` as the compound, how does the Potency read?
**A.** inactive

target: Vitamin D3 receptor (Homo sapiens) (UniProt P11473); assay: qHTS assay to identify small molecule agonists of the vitamin D receptor (VDR) signaling pathway (AID 743222; calls by dose curve); settings: HEK293T VDR-UAS-bla, beta-lactamase FRET ratio, 16 h; series mostly up to 63.5 µM
Procedure, shortened: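 VDR-bla cells, 2,000/well; 4 h preincubation 37C; cpd (DMSO) 16 h; LiveBLAzer B/G substrate 2 h RT; fluorescence intensity read.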

Vitamin D3 receptor (Homo sapiens), sequence (P11473 whole entry, looked up): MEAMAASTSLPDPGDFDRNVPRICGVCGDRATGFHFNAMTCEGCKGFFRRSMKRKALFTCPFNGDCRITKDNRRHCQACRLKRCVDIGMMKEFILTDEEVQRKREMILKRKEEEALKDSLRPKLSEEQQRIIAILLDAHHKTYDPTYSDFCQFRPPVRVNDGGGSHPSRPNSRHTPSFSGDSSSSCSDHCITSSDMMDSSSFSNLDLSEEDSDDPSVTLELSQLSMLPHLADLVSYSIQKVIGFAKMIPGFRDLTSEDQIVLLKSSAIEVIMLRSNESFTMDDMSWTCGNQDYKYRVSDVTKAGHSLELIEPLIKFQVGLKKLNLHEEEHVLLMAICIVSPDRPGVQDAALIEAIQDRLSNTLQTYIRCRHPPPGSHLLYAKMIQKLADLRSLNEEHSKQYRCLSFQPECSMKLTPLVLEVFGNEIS

**Q.** With `CCCC(C)(COC(N)=O)COC(=O)NC(C)C` (stereo unspecified) as the compound, how does the outcome read?
**A.** inactive

**Q.** With `ClCc1ccccc1Cl` as the compound, how does the outcome read?
**A.** inactive

**Q.** For `CCCCC1C(=O)NC(=O)N(C2CCCCC2)C1=O` (stereo unspecified), which outcome is on record?
**A.** inactive

**Q.** For `Nc1ccccc1C(=O)OCCc1ccccc1`, which outcome is on record?
**A.** inactive

**Q.** With `NNCCO` as the compound, how does the outcome read?
**A.** inactive

**Q.** With `O=S(=O)(Cl)Cl` as the compound, how does the outcome read?
**A.** inactive

**Q.** For `CCN(C(C)=O)c1cccc(-c2ccnc3c(C#N)cnn23)c1`, which outcome is on record?
**A.** inactive

**Q.** For `Cc1cccc(C)c1NC1=NCCCS1`, which outcome is on record?
**A.** inactive

**Q.** With `CCNC(=O)NC(=O)/C(C#N)=N/OC` as the compound, how does the outcome read?
**A.** inactive

**Q.** Which outcome does the source give for `CC(CC(C(N)=O)(c1ccccc1)c1ccccc1)N(C)C` (stereo unspecified) here?
**A.** inactive

**Q.** With `O=C(Cc1ccccc1)OCCc1ccccc1` as the compound, how does the outcome read?
**A.** inactive

**Q.** For `CN1CC[C@]23c4c5ccc(O)c4O[C@H]2[C@@H](O)C=C[C@H]3[C@H]1C5`, which outcome is on record?
**A.** inactive

**Q.** For `C=CC(C)(CCC=C(C)C)OC(=O)c1ccccc1N` (stereo unspecified), which outcome is on record?
**A.** inactive

**Q.** With `CC(Cl)C(=O)O` (stereo unspecified) as the compound, how does the outcome read?
**A.** inactive

**Q.** Which outcome does the source give for `Cc1ncc(C[n+]2csc(CCO)c2C)c(N)n1` here?
**A.** inactive

**Q.** With `CCOP(=S)(S)OCC` as the compound, how does the outcome read?
**A.** inactive

**Q.** For `C=CC(=O)NC(C)(C)CC(C)=O`, which outcome is on record?
**A.** inactive

**Q.** For `CC(C)(C)NCC(O)c1cc(Cl)c(N)c(C(F)(F)F)c1` (stereo unspecified), which outcome is on record?
**A.** inactive

**Q.** Which outcome does the source give for `COc1cc(CC#N)cc(OC)c1OC` here?
**A.** inactive

target: Vitamin D3 receptor (Homo sapiens) (UniProt P11473); assay: qHTS assay to identify small molecule antagonists of the vitamin D receptor (VDR) signaling pathway (AID 743223; active means well fitted inhibition curve with a large enough effect in the signal ratio in the repeat runs, not every such curve was filed as active; the % refers to the signal ratio); settings: VDR-UAS-bla HEK293T, beta-lactamase FRET ratio, 16 h; series mostly up to 61 µM
Procedure, shortened: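 VDR-bla cells were treated with compound plus 3 nM final 1alpha,25-dihydroxyvitamin D3 for 16 h at 37C. Beta-lactamase reporter read by B/G FRET substrate fluorescence after 2 h at room temperature. qHTS format.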

**Q.** For `CCCC(C)(COC(N)=O)COC(=O)NC(C)C` (stereo unspecified), which Potency is on record?
**A.** inactive

**Q.** For `CCCCC1C(=O)NC(=O)N(C2CCCCC2)C1=O` (stereo unspecified), which Potency is on record?
**A.** inactive

**Q.** For `Nc1ccccc1C(=O)OCCc1ccccc1`, which Potency is on record?
**A.** inactive

**Q.** For `CCC1(C2=NCCN2)Cc2ccccc2O1` (stereo unspecified), which Potency is on record?
**A.** inactive

**Q.** With `CC(C)(C)c1ccc(CCOc2ncnc3ccccc23)cc1` as the compound, how does the Potency read?
**A.** inactive

**Q.** For `CC[N+]1(C)CCCC(OC(=O)C(O)(c2ccccc2)c2ccccc2)C1` (stereo unspecified), which Potency is on record?
**A.** inactive

**Q.** Which Potency does the source give for `O=S(=O)(Cl)Cl` here?
**A.** inactive

**Q.** Which Potency does the source give for `CCN(C(C)=O)c1cccc(-c2ccnc3c(C#N)cnn23)c1` here?
**A.** inactive

**Q.** For `Oc1cccc(Cl)c1`, which Potency is on record?
**A.** inactive

**Q.** For `Cc1cccc(C)c1NC1=NCCCS1`, which Potency is on record?
**A.** inactive

**Q.** Which Potency does the source give for `c1ccc2c(c1)-c1cccc3cccc-2c13` here?
**A.** inactive

**Q.** For `N#CC(C#N)=Cc1ccc(O)c(O)c1`, which Potency is on record?
**A.** inactive

**Q.** For `CC(CC(C(N)=O)(c1ccccc1)c1ccccc1)N(C)C` (stereo unspecified), which Potency is on record?
**A.** inactive

**Q.** With `CN1CC[C@]23c4c5ccc(O)c4O[C@H]2[C@@H](O)C=C[C@H]3[C@H]1C5` as the compound, how does the Potency read?
**A.** inactive

**Q.** For `CCCC[P+](CC)(CCCC)CCCC` (tested in a mixture with another compound), which Potency is on record?
**A.** inactive

**Q.** For `C=CC(C)(CCC=C(C)C)OC(=O)c1ccccc1N` (stereo unspecified), which Potency is on record?
**A.** inactive

**Q.** Which Potency does the source give for `Cc1ncc(C[n+]2csc(CCO)c2C)c(N)n1` here?
**A.** inactive

**Q.** For `CCOP(=S)(S)OCC`, which Potency is on record?
**A.** inactive

**Q.** With `Cc1cnc(C2=NC(C)(C(C)C)C(=O)N2)c(C(=O)O)c1` (stereo unspecified) as the compound, how does the Potency read?
**A.** inactive

**Q.** With `C=CC(=O)NC(C)(C)CC(C)=O` as the compound, how does the Potency read?
**A.** inactive

**Q.** Which Potency does the source give for `CC(C)(C)NCC(O)c1cc(Cl)c(N)c(C(F)(F)F)c1` (stereo unspecified) here?
**A.** inactive

**Q.** Which Potency does the source give for `N#CC1(N=NC2(C#N)CCCCC2)CCCCC1` here?
**A.** inactive

**Q.** For `COc1cc(CC#N)cc(OC)c1OC`, which Potency is on record?
**A.** inactive
